Results reported in the supplement of paper PMC9135407.
Where “and” joins values, the source holds several entries; their conditions need not be identical. Equal entries are not always repeated. Structures can show the parent of a compound that is named as a salt. Out of some 5,800 compounds screened, about 620 (11%) showed activity. The list comes from a sample in which actives are over-represented; it also holds similar structures and randomly drawn compounds. A number with no mark means an inactive call.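 Rule for the calls: active = score above a cut-off or among the top three wells of a plate; in these data no inactive exceeds 0.85.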

Tested on: primary human hepatic stellate cells (donor 1)
Assay: scaled lipid accumulation score (0 = DMSO-like, 1 = nortriptyline-like); higher = stronger HSC inactivation (lipid re-accumulation), active = hit call of the paper
Details: 48 h
Protocol: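 Primary lipid accumulation screen in primary human hepatic stellate cell myofibroblasts (donor 1, passage 8) in 384-well plates. 100 nL of library compound was pin-transferred into 30 µL medium in duplicate, and cells were treated for 48 h. The 'Scaled' score combines distance from plate baseline, toxicity and reproducibility penalties, and is normalised to nortriptyline (positive) and DMSO (negative) controls on each plate. A hit is defined as scaled >0.85 or among the top 3 wells per plate.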

[1] = library stock concentration: 1 mM
[2] = library stock concentration: 10 mM

## CN[C@@H]1C[C@H]2O[C@@](C)([C@@H]1OC)n1c3ccccc3c3c4c(c5c6ccccc6n2c5c31)C(=O)NC4 [Staurosporine]
[1]
  scaled lipid accumulation score: 0.546 (active)

## CN[C@@H]1C[C@H]2O[C@@](C)([C@@H]1OC)n1c3ccccc3c3c4c(c5c6ccccc6n2c5c31)C(=O)NC4 [staurosporine]
Library stock concentration: 10.7 mM
  scaled lipid accumulation score: 0.643

## COC(=O)[C@@]1(O)C[C@H]2O[C@]1(C)n1c3ccccc3c3c4c(c5c6ccccc6n2c5c31)C(=O)NC4
Library stock concentration: 1.1 mM
  scaled lipid accumulation score: 0.142

## O=C(Cc1ccc(Cl)c(Cl)c1)N1CCCCC1CN1CCCC1 (stereo not given)
[2]
  scaled lipid accumulation score: 0.581 and 0.566

## COC(=O)N1CCN(C(=O)Cc2ccc(Cl)c(Cl)c2)C(CN2CCCC2)C1 (stereo not given)
[2]
  scaled lipid accumulation score: 0.05

## COC(=O)N1CCN(C(=O)Cc2ccc(Cl)c(Cl)c2)C(CN2CCCC2)C1.O=C(O)/C=C/C(=O)O (stereo not given)
[2]
  scaled lipid accumulation score: 0.902 (active)

## CO[C@H]1CC=C2CCN3CCC4=C(CC(=O)OC4)[C@]23C1 [Dihydro-beta-erythroidine hydrobromide]
[2]
  scaled lipid accumulation score: ≤ -0.07

## COc1ccc2c(c1OC)C(=O)OC2C1c2cc3c(cc2CCN1C)OCO3 (single isomer, unassigned; (+)) [(+)-Hydrastine]
[2]
  scaled lipid accumulation score: ≤ -0.07

## CCCCC/C=C\C/C=C\C/C=C\C/C=C\CCCC(=O)Nc1cccc([N+](=O)[O-])c1 [Arachidonoyl m-Nitroaniline]
[1]
  scaled lipid accumulation score: ≤ 0

## CCOC(=O)C1(c2ccccc2)CCN(CCC(C#N)(c2ccccc2)c2ccccc2)CC1
[2]
  scaled lipid accumulation score: ≤ 0

## CN(C)C(=O)C(CCN1CCC(O)(c2ccc(Cl)cc2)CC1)(c1ccccc1)c1ccccc1.Cl [Loperamide hydrochloride]
[2]
  scaled lipid accumulation score: 1.46 (active)

## CN(C)C(=O)C(CCN1CCC(O)(c2ccc(Cl)cc2)CC1)(c1ccccc1)c1ccccc1.Cl
Library stock concentration: 9.7 mM
  scaled lipid accumulation score: 1.02 (active)

## O=C(N[C@H]1CN2CCC1CC2)c1cc2ccoc2cn1
[2]
  scaled lipid accumulation score: ≤ -0.055

## Cl[C@H]1[C@H](Cl)[C@@H](Cl)[C@@H](Cl)[C@H](Cl)[C@H]1Cl [Lindane]
Library stock concentration: 6.9 mM
  scaled lipid accumulation score: ≤ -0.001
[2]
  scaled lipid accumulation score: ≤ 0

## OC[C@@H](O)[C@H]1O[C@@H]2O[C@H](C(Cl)(Cl)Cl)O[C@@H]2[C@H]1O
[2]
  scaled lipid accumulation score: ≤ 0

## CN(C)NC(=O)CCC(=O)O [Daminozide]
Library stock concentration: 80 uM
  scaled lipid accumulation score: ≤ 0
Library stock concentration: 400 uM
  scaled lipid accumulation score: ≤ 0
Library stock concentration: 2 mM
  scaled lipid accumulation score: ≤ 0
[2]
  scaled lipid accumulation score: ≤ 0

## CC[C@@H](C(=O)[C@@H](C)[C@@H](O)[C@H](C)[C@@H]1O[C@@H]([C@@H](CC)C(=O)O)CC[C@@H]1C)[C@H]1O[C@]2(C=C[C@@H](O)[C@]3(CC[C@@](C)([C@H]4CC[C@](O)(CC)[C@H](C)O4)O3)O2)[C@H](C)C[C@@H]1C [Salinomycin, sodium]
[2]
  scaled lipid accumulation score: 0.422

## Clc1ccc(C2=CCCC3CCC2N3)cn1 (stereo not given) [UB 165 fumarate]
[2]
  scaled lipid accumulation score: 0.039

## NC1=NC(=O)C(c2ccccc2)O1 (stereo not given) [Pemoline]
[2]
  scaled lipid accumulation score: ≤ 0

## C=C(C)[C@@H]1[C@H]2OC(=O)[C@@H]1[C@]1(O)C[C@H]3OC34C(=O)O[C@H]2[C@@]41C.CC(C)(O)[C@@H]1[C@H]2OC(=O)[C@@H]1[C@]1(O)C[C@H]3OC34C(=O)O[C@H]2[C@@]41C (stereo not given in full) [Picrotoxin]
[2]
  scaled lipid accumulation score: ≤ -0.055

## O=C1C=C2C(=CCOC2O)O1 (stereo not given) [Patulin]
[2]
  scaled lipid accumulation score: 1.21 (active)

## C[C@H](N)Cn1ccc2cc(F)c(Cl)cc21.O=C(O)/C=C/C(=O)O [Ro 60-0175 fumarate]
[2]
  scaled lipid accumulation score: 0.953 (active)

## O=C[C@H](Cl)[C@@H](O)[C@H](O)[C@H](O)CO [2-Chloro-2-deoxy-D-glucose]
[2]
  scaled lipid accumulation score: ≤ -0.07

## CCN1C[C@]2(COC)CC[C@H](O)[C@]34C1[C@@](O)([C@@H](OC)[C@H]23)[C@@]1(O)C[C@H](OC)[C@H]2C[C@@H]4[C@@H]1[C@H]2OC [Delsoline]
  scaled lipid accumulation score: ≤ 0

## CN(N=O)c1ccc(O)c(O)c1 [Me-3,4-dephostatin]
[2]
  scaled lipid accumulation score: ≤ -0.055

## N=C(NCc1ccc(Cl)cc1)SCCCc1c[nH]cn1 [Clobenpropit]
[2]
  scaled lipid accumulation score: 0.903 (active)

## Br.Br.N=C(NCc1ccc(Cl)cc1)SCCCc1c[nH]cn1 [Clobenpropit dihydrobromide]
[2]
  scaled lipid accumulation score: 1.53 (active)

## Clc1ccc(C2CC3CCC2N3)cn1 (stereo not given)
Library stock concentration: 24 mM
  scaled lipid accumulation score: ≤ -0.012

## C1=C2CCCN[C@H]2[C@@H]2C[C@H]1[C@H]1CCCCN1C2 [Aloperine]
Library stock concentration: 3.33 mM
  scaled lipid accumulation score: 0.028
[2]
  scaled lipid accumulation score: 0.068

## COc1cc(C=Cc2ccc(OC)c(O)c2)cc(OC)c1
[1]
  scaled lipid accumulation score: 0.176

## Clc1ccc(N2CC3CCC(C2)N3)nn1
[2]
  scaled lipid accumulation score: ≤ -0.07

## C[N+]1(C)[C@@H]2CC(OC(=O)[C@H](CO)c3ccccc3)C[C@H]1[C@@H]1O[C@@H]12 (single isomer, unassigned; (-)) [(-)-Scopolamine methyl nitrate]
[2]
  scaled lipid accumulation score: ≤ 0

## CC(=O)O[C@H]1CC[C@@]2(C)C(=CC[C@@H]3[C@@H]2CC[C@]2(C)C(=O)CC[C@@H]32)C1 [Dehydroisoandosterone 3-acetate]
  scaled lipid accumulation score: ≤ 0

## CC(=O)O[C@H]1CC[C@@]2(C)C(=CC[C@@H]3[C@@H]2CC[C@]2(C)C(=O)CC[C@@H]32)C1 [Prasterone acetate]
[2]
  scaled lipid accumulation score: 0.103

## CCN(CC)CCO[C@H]1CC[C@@]2(C)C(=CC[C@@H]3[C@@H]2CC[C@]2(C)C(=O)CC[C@@H]32)C1.Cl
[2]
  scaled lipid accumulation score: 1.39 (active)

## CCN(CC)CCO[C@H]1CC[C@@]2(C)C(=CC[C@@H]3[C@@H]2CC[C@]2(C)C(=O)CC[C@@H]32)C1
[1]
  scaled lipid accumulation score: 0.116

## CC(C)NC(C)Cc1ccc(I)cc1 (stereo not given) [Iofetamine hydrochloride]
[2]
  scaled lipid accumulation score: 0.757

## COP(=S)(OC)Oc1ccc(SC)c(C)c1
[2]
  scaled lipid accumulation score: ≤ 0

## CO[C@H](C)[C@](O)(C(=O)OCC1=CCN2CC[C@H](O)[C@@H]12)C(C)C [Heliotrine]
  scaled lipid accumulation score: ≤ 0

## CO/C1=C\C(C)=C\[C@@H](C)[C@@H](O)[C@@H](C)C/C(C)=C/C=C/[C@H](OC)[C@@H]([C@@H](C)[C@@H](O)[C@H](C)[C@@]2(O)C[C@@H](O)[C@H](C)[C@@H](C(C)C)O2)OC1=O [Bafilomycin A1]
Library stock concentration: 800 uM
  scaled lipid accumulation score: 1.08 (active)
